In the library only some 4.6% were active in any assay of this set; here they are far more common.
FAS-TE inh: FAS thioesterase (human) inhibition. AID 602261. recombinant FAS-TE, OMFH fluorogenic substrate, fluorescence endpoint. hit rate 0.67% among 360,000. P49327. inhibition, % at 15 µM;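 active means compounds whose normalised, plate-corrected inhibition of enzyme fluorescence in the single-dose primary screen is 50% or more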;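 further: 0% = DMSO with enzyme and 100% = substrate without enzyme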
ADAM10 inh: inhibits human ADAM10; recombinant ADAM10, EDANS/DABCYL FRET peptide cleavage, 3 h; inhibition, % at 7 µM; hit rate 0.62% among 370,000; O14672;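 active means inhibition above a per-campaign cutoff equal to the mean of compounds falling between control-based bounds plus 3 SD, cut at about 20% in these data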;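 further: 0% = DMSO wells while the 100% control is not disclosed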
GRIN3A LBD mod: NR3A (human) ligand-binding domain modulation; NR3A LBD differential scanning fluorimetry, Tm shift; 0% = protein alone, 100% = glycine-bound protein; Tm shift relative to glycine control, % at 25 µM; hit rate 2.5% among 340,000; AID 1259313;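 active means melting temperature shift of at least 10% of the positive control shift, at one fixed dose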
proKLK7 act: proKLK7 (human) activation, primary screen; AID 652039; activation, % at 7 µM; P49862; hit rate 0.9% among 370,000; purified proKLK7, EDANS-DABCYL substrate fluorescence; 100% is mature enzyme control, 0% vehicle;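 active means activation above the mean of all tested compounds plus 3 SD, computed per campaign excluding outliers beyond control limits, cut at about 13% in these data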
Target sequence (P49862 whole entry, looked up): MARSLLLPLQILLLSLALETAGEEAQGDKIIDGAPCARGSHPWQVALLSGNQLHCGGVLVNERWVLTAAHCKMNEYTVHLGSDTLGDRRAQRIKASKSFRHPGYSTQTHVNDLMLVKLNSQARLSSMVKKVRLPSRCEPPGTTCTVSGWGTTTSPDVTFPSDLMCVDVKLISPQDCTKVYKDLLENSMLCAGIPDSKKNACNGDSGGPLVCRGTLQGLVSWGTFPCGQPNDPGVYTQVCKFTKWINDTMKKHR
ADAM17 inh: inhibitors of human ADAM17 | recombinant ADAM17, EDANS/DABCYL FRET peptide cleavage | inhibition, % at 6.95 µM | hit rate 0.83% among 370,000;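 active means inhibition above the mean of compounds lying between control limits plus 3 SD, set per campaign, cut at about 8.5% in these data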;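 further: 0% = DMSO-only wells as the low control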
FAS-TE inh conf: confirmation of human fatty acid synthase thioesterase inhibitors | shares compounds with FAS-TE inh | recombinant FAS-TE, OMFH fluorogenic substrate, fluorescence | inhibition, % at 15 µM | hit rate 45% among 2,300 | AID 624325;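 active means compounds inhibiting the enzyme by at least 50% at 15 µM in any one of the replicates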;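 further: 0% = enzyme with DMSO only and 100% = wells lacking enzyme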
Starred values were filed as active, the others as inactive; . = not tested or not shown.

SMILES	FAS-TE inh	ADAM10 inh	GRIN3A LBD mod	proKLK7 act	ADAM17 inh	FAS-TE inh conf
COc1ccccc1N1CC(C(=O)Nc2cc(C(F)(F)F)ccc2N2CCCC2)CC1=O (stereo unspecified)	63*	-5	-2	0	-1	65*
CC[C@@]12C(=O)N(c3ccc(OC)cc3)C(=O)N1[C@H](c1ccc(Cl)cc1)[C@@H]1C(=O)N(C3CCCCC3)C(=O)[C@@H]12	67*	6	-5	0	-1	42
COC(=O)[C@]12C[C@H](CC(=O)NCC3CCCCC3)C(=O)N(Cc3cccc4ccccc34)C1=C[C@H](COCc1ccccc1)O[C@@H]2C	.	14	.	0	3	.
COC(=O)c1ccccc1NC(=O)c1nc(S(=O)(=O)Cc2ccccc2)ncc1Cl	54*	-5	-2	0	-5	35
CCN1CCN(c2oc(COc3ccc(Cl)cc3)nc2C#N)CC1	4	1	2	0	-1	.
O=C(NCc1c(F)cccc1F)C1CCCN(c2ncccn2)C1 (stereo unspecified)	.	-37	.	0	-13	.
CCOC(=O)c1[nH]c2ccc(OC)cc2c1C	-1	-88	-1	0	-35	.
CCC(=O)c1ccc(OCC(=O)OCC(=O)c2c(N)n(C)c(=O)n(C)c2=O)cc1	2	-15	1	0	-3	.
COc1cc(/C=N/NC2=NCCCCC2)ccc1O	-2	-22	0	-2	-8	.
CC(C)(C)C(=O)O[C@@H]1CCC[C@@]2(C(=O)N(Cc3ccccc3)c3ccccc32)[C@H]1NC(=O)CCc1ccccc1	.	13	.	0	7	.
C=CCN1C(=O)[C@@H](CC(=O)NCCC(C)C)[C@]2(C(=O)OC)CCCCC=C12	.	3	.	0	4	.
O=C(Nc1nc(-c2ccc3ccccc3c2)cs1)C1CCN(S(=O)(=O)c2cccs2)CC1	88*	-1	-8	1	2	7
CCOc1ccc(S(=O)(=O)c2c(C(=O)c3ccccc3)cnc3cc4c(cc23)OCCO4)cc1	80*	-47	0	-89	-16	40
COc1ccc(C(=O)Nc2ccccc2N2CCCCC2)cc1[N+](=O)[O-]	57*	5	-10	0	1	31
O=C(CSc1nc2ccccc2c(=O)n1-c1ccc(F)cc1)Nc1cc(S(=O)(=O)N2CCOCC2)ccc1Cl	78*	7	0	-1	3	21
Cc1ccc(-n2[nH]c(C)c(/C=N/Nc3ccc([N+](=O)[O-])cc3[N+](=O)[O-])c2=O)cc1C	55*	-2	20*	0	-1	41*
CCOc1ccc(/C=C2/C(=O)N(c3ccc(OC)cc3)C(=S)N2CC(=O)OC)cc1OCC	21	8	0	0	3	.
CCN1C(=O)[C@H]2[C@@H](c3ccc(-c4ccc(Cl)c(Cl)c4)cc3)N[C@@](Cc3ccccc3)(C(=O)OC)[C@H]2C1=O	89*	-1	-2	0	-2	13
COC(=O)C1=C(C)N(Cc2ccc(C(F)(F)F)cc2)C(=NCc2ccccc2)NC1c1cccc(F)c1 (stereo unspecified)	.	11	.	0	8	.
Cc1cc(C)c(S(=O)(=O)ON2C(=O)c3ccccc3C2=O)cc1C	91*	-94	9	1	-30	95*
O=[N+]([O-])c1ccc(S(=O)(=O)NN=Cc2ccc(Cl)c(Cl)c2)cc1	81*	2	12*	1	-3	89*
O=C(NCCN1CCOCC1)c1ccc2c(c1)N(Cc1ccccc1)C(=O)CS2	-4	0	0	0	-3	.
Cc1ccc(C)c(NS(=O)(=O)c2cc(C(=O)Nc3ccccc3-c3ccccc3)ccc2C)c1	30	18	2	0	5	.
O=C(CCNC(=O)c1ccc([N+](=O)[O-])cc1)NCCc1ccc(Cl)cc1	62*	-4	1	0	1	70*
COC(=O)[C@]12C[C@H](CC(=O)N3CCN(C(=O)c4ccco4)CC3)C(=O)N(Cc3ccccc3)C1=C[C@H](C(C)(C)C)O[C@@H]2C	.	5	.	0	1	.
SMILES	FAS-TE inh	ADAM10 inh	GRIN3A LBD mod	proKLK7 act	ADAM17 inh	FAS-TE inh conf
O=C1C=C(c2ccc(Cl)c(C(F)(F)F)c2)C[C@@H](c2ccc(Cl)cc2)C1	54*	11	-16	0	1	33
N#Cc1ccc(-c2cccnc2)nc1SCC(N)=O	4	-147	-2	0	-34	.
CC(=O)N1CC(C)Sc2ccc(S(=O)(=O)NCCc3ccccc3)cc21 (stereo unspecified)	1	-2	-5	0	6	.
O=C(NCc1ccc2c(c1)OCO2)c1ccc2c(c1)N(Cc1c(F)cccc1Cl)C(=O)CS2	54*	3	3	0	1	33*
CS(=O)(=O)c1ncc(Cl)c(C(=O)Nc2ccc3ccccc3c2)n1	57*	10	-21	0	4	33
COc1cc(NC(=O)c2ccco2)c(OC)cc1NC(=O)CCC(=O)Nc1cc(C)cc(C)c1	-11	-44	0	-20	-14	.
CC(NC(=O)COC(=O)c1cc([N+](=O)[O-])ccc1N1CCOCC1)c1ccc(F)cc1 (stereo unspecified)	82*	3	-4	0	1	84*
CCCC12CN(C(=O)c3ccco3)CC(CCC)(CN(C(=O)c3ccco3)C1)C2=O	-5	-4	0	0	0	.
O=C1C=C(c2ccc(Cl)c(C(F)(F)F)c2)C[C@@H](c2ccc(F)cc2)C1	53*	16	-13	0	7	32
O=C(N/C(=C/c1ccccc1)C(=O)N1CCOCC1)c1ccc([N+](=O)[O-])cc1	53*	-2	-4	-1	-1	47*
CCN1C(=O)[C@H]2[C@@H](c3ccc(-c4ccc5c(c4)OCO5)c(OC)c3)N[C@@](Cc3ccccc3)(C(=O)OC)[C@H]2C1=O	91*	-11	-3	0	-6	-1
O=C(/C=C/c1ccccc1Cl)Nc1ccc2c(c1)C(=O)NC2=O	-6	-93	7	-2	-17	.
CC(OC(=O)c1cccc([N+](=O)[O-])c1)C(=O)N1CCc2ccccc21 (stereo unspecified)	77*	-6	1	0	2	59*
NC(=O)[C@@H]1CCCN1C(=O)[C@H]1O[C@@H](n2ccc(N)nc2=O)[C@H](O)[C@@H]1O	.	-10	.	1	-5	.
COc1cccc(N=C2NC(=O)/C(=C/c3cc([N+](=O)[O-])ccc3O)S2)c1	-3	0	-7	0	0	.
O=C1CSc2ccc(C(=O)Nc3cccc(S(=O)(=O)Nc4ccc(Br)cc4)c3)cc2N1	50*	48*	28*	0	17*	21
COC(=O)[C@]1(Cc2ccccc2)N[C@H](c2ccc(-c3cccc(Cl)c3)c(OC)c2)[C@@H]2C(=O)N(C)C(=O)[C@@H]21	93*	19	-5	-3	8	44
CCOC(=O)C1(Cc2cccc(Cl)c2)CCCN(C(=O)CCOC)C1 (stereo unspecified)	0	0	-2	0	-2	.
Cc1ccc2nc(C3CCN(C(=O)NCc4ccccc4)CC3)[nH]c2c1	-5	2	1	-1	0	.
CC(C)c1ccc(-n2nc3ccc(N)cc3n2)cc1	10	-34	-3	-2	-11	.
Cc1ccc(CN2C(=O)C(Cc3ccccc3)Nc3ncnc(N4CCN(c5ccccc5)CC4)c32)cc1 (stereo unspecified)	62*	14	0	-1	8	12
CC(C)(C)OC(=O)n1cc(-c2ccccc2)c2c(-c3ccccc3)c(O)ccc21	.	3	.	0	4	.

High-throughput results (PubChem BioAssay)
